Shown are actives, neighbours in structure and some others; about 9.2% of the full set was active somewhere.
ELG1 repair inh – qHTS screen for small molecules that inhibit ELG1-dependent DNA repair in human embryonic kidney (HEK293T) cells expressing luciferase-tagged ELG1 | HEK293T ELG1-luciferase reporter, luminescence, 16 h; DNA damage induced by 5-fluorouridine | Potency, µM (titrated, usually from 46.1 µM), for inactives: at the top dose activity change, negative = inhibition, usual class: inhibitors | 330,000 tested, 2.3% active; note: % is set by controls: 0 for no effect and ±100 for the full control effect; nearly all actives have a fitted effect of over 55% in size
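5-Fluorouridine DNA damage + compound/DMSO, 2,000 cells/well, 16 h, 37 °C/5% CO2. ONE-Glo, 30 min RT, luminescence. Readout = decrease in reporter signal.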
Rab9 prom act – qHTS Assay for Rab9 Promoter Activators | Potency, µM (highest dose often 9.22 µM), for inactives: at the top dose activation, negative = inhibition, most hits filed as activators | AID 485297, 2010 | 320,000 tested, 2.8% active | Huh7 Rab9 promoter-luciferase reporter, luminescence, 24 h; note: % of control where 0% means no effect; nearly all actives have a fitted effect of over 60% in size
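Promoter activation is measured as luciferase luminescence in Huh7 cells stably transfected with a Rab9 promoter–luciferase construct, following 24 h compound exposure at 37 °C and 10 min reagent incubation at ambient temperature.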
FLuc counter – qHTS profiling assay for firefly luciferase inhibitor/activator using purifed enzyme and Km concentrations of substrates (counterscreen for miR-21 project); Potency, µM (titrated, usually from 57.5 µM), for the others: at the highest dose activity change, negative = inhibition, actives largely listed as inhibitors; purified FLuc, Km substrates, luminescence inhibition; 360,000 tested, 6.9% active; Luciferin 4-monooxygenase (Photinus pyralis), P08659; AID 588342, 2011;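 note: plate controls were vehicle for no effect and reference inhibitor for full effect; nearly all actives have a fitted effect of over 55% in size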
Target sequence (P08659 whole entry, looked up): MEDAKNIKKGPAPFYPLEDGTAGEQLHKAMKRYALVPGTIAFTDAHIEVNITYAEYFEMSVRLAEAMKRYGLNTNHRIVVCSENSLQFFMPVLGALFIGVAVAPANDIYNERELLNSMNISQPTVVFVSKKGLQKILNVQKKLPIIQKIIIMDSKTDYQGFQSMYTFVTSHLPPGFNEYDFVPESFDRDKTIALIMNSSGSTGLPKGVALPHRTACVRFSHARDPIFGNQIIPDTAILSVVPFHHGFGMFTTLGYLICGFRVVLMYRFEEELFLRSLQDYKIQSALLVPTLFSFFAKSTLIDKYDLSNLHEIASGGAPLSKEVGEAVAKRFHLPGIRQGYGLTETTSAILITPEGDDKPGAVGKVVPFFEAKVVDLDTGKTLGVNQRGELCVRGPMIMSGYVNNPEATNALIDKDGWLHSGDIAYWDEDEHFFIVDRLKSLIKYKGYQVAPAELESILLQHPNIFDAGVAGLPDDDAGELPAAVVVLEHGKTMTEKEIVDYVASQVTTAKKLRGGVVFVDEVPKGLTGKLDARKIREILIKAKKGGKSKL
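Purified P. pyralis luciferase, 10 nM final, with Km-level 10 uM D-luciferin and 10 uM ATP in 50 mM Tris acetate pH 7.5, 10 mM Mg acetate, 0.01% Tween-20, 0.05% BSA; 6-point qHTS titration about 60 µM downward; luminescence read.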
NPC1 prom act – qHTS Assay for NPC1 Promoter Activators; Huh7 NPC1 promoter luciferase reporter, 24 h; Potency, µM (series often up to 9.22 µM), without a hit: at the top dose activation, most hits filed as activators; 320,000 tested, 2.4% active; note: % of control where 0% means no effect; nearly all actives have a fitted effect of over 60% in size
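Quantitative HTS used a cell-based reporter: Huh7 cells stably bearing the NPC1 promoter upstream of luciferase were treated with compounds for 24 h, and promoter activation was read as luminescence.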
ELG1 genotoxic – qHTS screen for small molecules that induce genotoxicity in human embryonic kidney (HEK293T) cells expressing luciferase-tagged ELG1 | 330,000 tested, 1.3% active | Potency, µM (doses to about 46 µM), for inactives: at the highest dose activity change, positive = activation, actives largely listed as activators | HEK293T ELG1-luciferase reporter, luminescence, 16 h | AID 504466, 2011; note: % of control where 0% means no effect; nearly all actives have a fitted effect of over 60% in size
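Genotoxic stress is detected as increased luminescence from luciferase-tagged ELG1 in HEK293T cells, measured with ONE-Glo after a 16 hr treatment at 37 °C.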
SMN2 splice enh – qHTS Assay for Enhancers of SMN2 Splice Variant Expression; HEK293 SMN2-luciferase splicing reporter, luminescence, 30-36 h; Potency, µM (titrated, usually from 46.1 µM), inactives show top-dose activity change, positive = activation, actives largely listed as activators; 210,000 tested, 2.8% active; note: % of control where 0% means no effect; nearly all actives have a fitted effect of over 55% in size
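qHTS luciferase splicing reporter: luminescence rises when SMN2 exon 7 is included in transfected HEK293 cells. Compound exposure lasted 30-36 h at 37C, with 4.5 mM final sodium butyrate as control, followed by a ONE-Glo read.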
* = called active by the depositor; ? = inconclusive; . = no result given; [ ] = remark or other dose. Calls come from the whole dose curve; as a rule, active = well fitted curve in the direction sought with a large enough effect; inconclusive = small, poorly fitted or top-dose-only effect, or another doubt; inactive = no such curve, though single readings can be large; an effect the other way counts as inactive or inconclusive. Potency is the fitted concentration of half-maximal effect.

SMILES | ELG1 repair inh | Rab9 prom act | FLuc counter | NPC1 prom act | ELG1 genotoxic | SMN2 splice enh
C/C(=N\OC(=O)c1cccc(C)c1)c1sc(-c2ccccc2)nc1C | ? | 2.8µM* | -7% | 4µM* | 5.8µM* | ?
CCC(NC(=O)CCc1c(C)c2cc3c4c(oc3cc2oc1=O)CCCC4)C(=O)O (stereo not given) | ? | 6% | 15µM* | -2% | 6% | .
COc1ccc2nc(-c3ccccn3)[nH]c2c1 | ? | 2µM* | 6.7µM* | 1.3µM* | 5.2µM* | .
CCOc1ccc(C(=O)NNC(=O)CN2C(=O)NC3(CCCC3)C2=O)cc1 | ? | -7% | ? | -1% | 1% | .
Oc1c(C=NCc2ccncc2)sc2ccccc12 | -4% | 2% | ? | 13% | ? | ?
CC(C)CC(=O)Nc1ccc(-c2cn3ccsc3n2)cc1 | ? | 0.56µM* | 1.2µM* | 1.4µM* | 1.2µM* | 10µM*
CC(=O)Nc1ccc(Nc2nc(-c3sc(C)nc3C)cs2)cc1 | ? | -1% | 21µM* | -5% | -9% | .
COCC(=O)N(C)c1nnc(-c2ccc([N+](=O)[O-])cc2)s1 | 18% | 1% | 0% | 4% | 3% | 11%
CN(Cc1nccn1C)C(=O)c1ccc(OC2CCN(CCc3ccccc3)CC2)cc1 | 1% | -1% | -1% | -3% | 2% | .
CCCCc1ccc(NC(=O)CSC2=C(C#N)C(c3ccco3)C3=C(CCCC3=O)N2)cc1 (stereo not given) | 18µM* | 1% | -1% | 1% | -9% | -30%
O=C(CC(=O)N/N=C/c1ccc(F)cc1)N/N=C/c1ccc(F)cc1 | -9% | 2% | 15µM* | 1% | -4% | .
O=C(O/N=C1/CCCc2occc21)c1ccc(Cl)cc1Cl | -4% | -4% | 5.4µM* | -3% | 3% | .
CC(C)(C)c1ccc(C(=O)/C=C2\NC(=O)CS2)cc1 | ? | 0.63µM* | 0.3µM* | 0.4µM* | ? | 3.2µM*
O=C(Nc1ccc(CN2CCOCC2)cc1)c1cccs1 | ? | 3.2µM* | 12µM* | ? | ? | 13µM*
Cc1cc(C)nc(N2CCCC(C(=O)Nc3ccc4nc(C)c(C)nc4c3)C2)n1 (stereo not given) | 12µM* | 0% | 0% | -4% | -6% | -12%
CCn1c(SCC(=O)c2cccs2)nnc1-c1ccco1 | ? | 21% | 21µM* | 17% | 17% | -1%
O=C(Nc1nnc(-c2ccccc2Cl)o1)c1cccnc1 | ? | ? | 19µM* | ? | ? | ?
COC(=O)c1cc(-c2ccc(Cl)cc2Cl)n[nH]1 | ? | -2% | 15µM* | 1% | ? | 21%
O=C(COc1ccc(Cl)cc1)NCc1n[nH]c(=O)c2ccccc12 | 4% | 2% | 0% | 1% | -1% | .
NCCCNc1ccc([N+](=O)[O-])cc1C(F)(F)F | -5% | -11% | 2% | 0% | -5% | .
N#Cc1c(NC(=O)c2nc3ncccn3n2)sc2c1CCCCC2 | ? | 4.5µM* | 13µM* | 1.8µM* | 2.3µM* | 7.9µM*
CC1CCN(CC(=O)Nc2sc3c(c2C#N)CCC3)CC1 | 18% | 4% | -8% | 10% | 4% | .
C(=N\Nc1cc(N2CCCCC2)ncn1)/c1ccco1 | ? | ? | 4.8µM* | ? | ? | .
COc1cccc([C@@H]2Oc3ccc(OC)cc3C[C@H]2OC(=O)N[C@H]2CCCc3ccccc32)c1 | . | . | . | . | . | -3%
COC(=O)c1c(C)nn(-c2ccc(F)cc2)c1-n1cccc1 | . | . | 3% | . | . | -2%
SMILES | ELG1 repair inh | Rab9 prom act | FLuc counter | NPC1 prom act | ELG1 genotoxic | SMN2 splice enh
O=C1N[C@H](Cc2ccccc2)COC(=O)[C@@H](Cc2ccc(F)cc2)C/C=C\C[C@H]1CC(=O)N(CCO)Cc1ccccc1 | ? | . | . | . | -3% | .
C/C=C\C=C/C(=O)Nc1cccc(C2=NOC3(C2)C[C@@H](C(N)=O)N(C(=O)COc2ccc(Cl)cc2)C3)c1 (stereo not given in full) | 2% | -3% | 15µM* | -2% | -3% | .
COc1ccccc1C/C(N)=N/OC(=O)COc1ccccc1C | . | 3% | -11% | 1% | . | .
COC(=O)c1sccc1S(=O)(=O)N(CC(=O)NCc1ccc(F)cc1)c1ccc(C)c(C)c1 | . | . | -2% | . | . | .
Cc1c(/C=C/C(=O)c2ccccc2)cnn1C | ? | ? | 4.8µM* | ? | ? | ?
CN(C)c1ccc(/C=C2\SC(N3CCCCC3)=NC2=O)cc1 | ? | 20% | 0.54µM* | ? | ? | .
O=S(=O)(Nc1nc(-c2ccccc2)cs1)c1cc(Cl)ccc1Cl | 0% | 4% | -13% | -3% | 2% | .
CCN1C(=O)c2cccc3c(S(=O)(=O)NCC4CCCO4)ccc1c23 (stereo not given) | ? | -2% | -1% | 0% | 15µM* | .
Cc1nc2ccc(S(=O)(=O)Nc3cccc(-c4nc5cccnc5s4)c3C)cc2s1 | 5% | -2% | ? | -6% | -3% | -75%
O=C1c2ccccc2-c2nnc(-c3ccc(O)cc3)cc21 | ? | 0.5µM* | 0.54µM* | 0.63µM* | ? | 6.3µM*
CCCC(=O)Nc1ccccc1C(=O)OCc1cc(=O)n2nc(C(C)C)sc2n1 | . | . | -6% | . | . | .
COc1cc(CN(C2CCCCC2)S(=O)(=O)c2ccc(S(=O)(=O)N(C)C3CCCCC3)cc2)cc(OC)c1OC | -16% | -2% | 0% | -8% | -3% | -24%
CCOc1ccc(-n2c(=O)c3c4c(sc3n(Cc3cccc(Cl)c3)c2=O)CCCC4)cc1 | . | . | -1% | . | . | 6%
CC1CCc2c(sc(NC(=O)c3ccco3)c2C(=O)O)C1 (stereo not given) | ? | -49% | 7.6µM* | ? | 10% | .
COc1ccc(CNc2ccccc2SC)cc1OC | ? | -5% | ? | -5% | 27% | -61%
Cc1ccc(S(=O)(=O)N2CCC(C(=O)NNC(=O)c3cccnc3)CC2)cc1 | 7% | -13% | -1% | -5% | 0% | .
COc1ccccc1C(=O)NC1(C(F)(F)F)C(=O)Nc2c1c(=O)[nH]c(=O)n2CCc1ccccc1 (stereo not given) | . | . | ? | . | . | 24%
Cc1noc(C)c1COC(=O)c1cc(=O)[nH]c2ccccc12 | 10% | 3% | -1% | -5% | 5% | -10%
CCOC(=O)c1[nH]c(C)c(C(=O)OCC(=O)NC(C)c2ccc(F)cc2)c1C (stereo not given) | -8% | -24% | 6% | -26% | 1% | .
COc1cc(/C=C/c2ccc3c(Br)cc(Br)c(O)c3n2)ccc1O | ? | -33% | -4% | -11% | ? | .
Cc1ccc(-c2cc(C(=O)Nc3c(C)n(C)n(-c4ccccc4)c3=O)c3ccccc3n2)cc1 | 13µM* | . | . | . | -6% | .

Screening data (PubChem BioAssay)
